# The panel holds about 83,000 compounds, 20% with a hit somewhere; the sample as a whole holds those more often.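 Note: values are percent growth. 100 is the growth of untreated cells, values between 100 and 0 indicate rising inhibition; between -100 and 0 indicates cell death.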 Unmarked numbers belong to inactive results. Activity calls are given as the source filed them. How the source made its calls: active means growth percent below 10; inactive means the rest.
# Tests used:
# Test in all cases: NCI-60 one-dose screen, 48 h (100 = growth as untreated, 0 = no growth, -100 = all killed)
# Settings in all cases: 10 µM unless noted
# SR leukemia = tested on: SR leukemia
# RPMI-8226 leukemia = tested on: RPMI-8226 leukemia
# OVCAR-8 ovarian = tested on: OVCAR-8 ovarian
# OVCAR-5 ovarian = tested on: OVCAR-5 ovarian
# OVCAR-4 ovarian = tested on: OVCAR-4 ovarian
# SK-OV-3 ovarian = tested on: SK-OV-3 ovarian
# IGROV1 ovarian = tested on: IGROV1 ovarian
# OVCAR-3 ovarian = tested on: OVCAR-3 ovarian
# HS 578T breast = tested on: HS 578T breast
# NCI/ADR-RES ovarian = tested on: NCI/ADR-RES ovarian
Compound,growth (SR leukemia),growth (RPMI-8226 leukemia),growth (OVCAR-8 ovarian),growth (OVCAR-5 ovarian),growth (OVCAR-4 ovarian),growth (SK-OV-3 ovarian),growth (IGROV1 ovarian),growth (OVCAR-3 ovarian),growth (HS 578T breast),growth (NCI/ADR-RES ovarian)
N=c1c2c(=O)n3c(nc2nc2sc4ccc(Cl)cc4n12)-c1ccccc1Sc1ccccc1-3,5.86% (active),7.72% (active),19.8%,48.2%,0.243% (active),19.5%,2.34% (active),20.9%,35.1%,12.3%
COc1cccc(NC(=O)NCCNc2nccc(-c3c(-c4ccc(F)cc4)nc4sccn34)n2)c1,88.3%,82.2%,65.5%,87%,96%,77.9%,60.5%,90.4%,110%,91.2%
COc1ccc(Cn2cc3c(c2)-c2oncc2CC3)cc1OC,16.8%,35.1%,24.5%,40.3%,43.4%,-12.4% (active),17.6%,-27.4% (active),2.04% (active),1.63% (active)
CCn1cnc(C[C@H](NC(=O)[C@@H](NC(=O)Nc2cc(C(F)(F)F)cc(C(F)(F)F)c2)C(C)(C)C)C(=O)OC)c1,-38.1% [100 µM] (active),-58.6% [100 µM] (active),-79.5% [100 µM] (active),-92.8% [100 µM] (active),-82.7% [100 µM] (active),-100% [100 µM] (active),-71.5% [100 µM] (active),-96.5% [100 µM] (active),-2.17% [100 µM] (active),7.32% [100 µM] (active)
CCCCCCCCCCN1CC2CCCCC2C1 (stereo not given),12.9%,51.6%,94%,66.2%,49.1%,83.8%,90%,77.9%,84.4%,83.8%
O=C(Nc1cccc2[nH]c(C(F)(F)F)nc12)c1ccc(F)cc1,76.3%,30.4%,90.1%,99.6%,80.3%,98.8%,85.8%,66%,77.3%,92.1%
COC(=O)c1ccc2[nH]c(O)c(C(=Nc3ccc(N(C)C(=O)CN4CCN(C)CC4)cc3)c3ccc(CCO)cc3)c2c1,6.7% (active),30.8%,64.5%,80.6%,56.6%,39.7%,16.5%,52.5%,23.9%,104%
CCCNC(=O)Oc1ccc(/C(=C(/C)Cc2ccc(OC)cc2)c2ccc(OCCN3CCCC3)cc2)cc1,-20.2% (active),49.5%,79.5%,88.4%,61.5%,81.3%,81.9%,83.6%,58.3%,75.9%
O=C(/C=C1\C(=O)N(Cc2ccccc2)c2ccccc21)c1ccc(OCCN2CCCCC2)cc1,-21.6% (active),-33.9% (active),7.86% (active),39.8%,-22.3% (active),99.7%,6.02% (active),-37% (active),77.7%,65.7%
Cc1nnc(-c2cc3c(ccc4ccccc43)oc2=O)c2cn(-c3ccc(Cl)cc3)nc12,80.4%,75%,96.3%,108%,83.8%,91.7%,87%,89.8%,93.8%,96.3%
CC(=O)/C(=C/c1ccc(-c2ccccc2)cc1)C(=O)c1ccccc1,5.97% (active),39.9%,84.5%,106%,85.8%,95.4%,91%,89.4%,102%,93.1%
Cn1cnc2nc[nH]c2c1=S,89.6%,101%,105%,94.8%,108%,105%,113%,115%,102%,101%
O=c1[nH]c(=S)[nH]c(O)c1/C=C1\C=Nc2ccccc21,5.51% (active),72.2%,48.6%,96%,91.9%,104%,40.3%,33.3%,71.7%,87.9%

# Reference: PubChem BioAssay (NCI)
